This note sets out measurements from PubChem BioAssay AID504332 (National Center for Advancing Translational Sciences (NCATS), 2011).

Among all 350,000 compounds or so, about 31,000 (8.9%) were called active. Inconclusive results (about 15%) are left out. The list comes from a sample in which actives are over-represented; it also holds similar structures and randomly drawn compounds. A number with no mark means an inactive call. The call rests on the fitted dose curve; in most records, active means well fitted inhibition curve with a large enough effect; inconclusive means small, poorly fitted or top-dose-only effect; inactive means no such curve, though single readings can be large or run the other way.
On the % scale 0 is the no-effect control and ±100 the full control effect; potency means the concentration at half of the fitted maximal effect.

In this experiment the target is Histone-lysine N-methyltransferase EHMT2 (Homo sapiens) (UniProt Q96KQ7). Nature of the experiment: qHTS Assay for Inhibitors of Histone Lysine Methyltransferase G9a. Further: nearly all actives have a fitted effect of over 75% in size. The conditions noted are these: G9a H3K9 monomethylation, AlphaScreen, 2 h; series mostly up to 59 µM; activity, negative = inhibition: at the top concentration. An excerpt: Methylated lysines, on the N-terminal tails of histone proteins serve as epigenetic markers to recruit factors that can then modify local chromatin structure to lead to functional consequences. G9a and other members of the SUV39 family of the SET domain-containing superfamily of histone lysine methyltransferases (HMT) have been identified to specifically methylate Lys9 of histone H3 (H3K9). G9a catalyzes the mono- and di-methylation of H3K9 in mammalian euchromatic regions, where the resulting H3K9me2 is indicative of transcriptional repression. […] The inhibition of G9a will result in transcriptional activation and work synergistically with DNA methyltransferase and histone deacetylase inhibitors, to kill cancer cells. This qHTS assay for identification of G9a inhibitors is a chemiluminescence based AlphaScreen (PerkinElmer). Methylation of biotinylated-histone peptide is measured through specific antibody-based detection, in conjunction with streptavidin-coated donor and anti-IgG antibody-coated acceptor beads. The method is particularly well suited for detection of inhibitors acting by the desired histone peptide competitive mechanism and is applicable to testing other HMTs. Although AlphaScreen has significant advantages with its utility in a variety of epigenetic target assays, the primary screening data provided in this deposition should be used with caution due to the prevalence of screening artifacts. An AlphaScreen counterscreen is highly recommended to be run against any putative actives to eliminate non specific artifacts. Alternatively, one can use other AlphaScreen assays in PubChem to filter out promiscuous hits. Quinn et al. A chemiluminescence-based method for identification of histone lysine methyltransferase inhibitors. Mol Biosyst 6(5): 782-8. 2010. PMID: 20567762 [2] Baell,Holloway. New substructure filters for removal of pan assay interference compounds (PAINS) from screening libraries and for their exclusion in bioassays. J Med Chem. 53(7):2719-40. 2010. PMID: 20131845 NIH Molecular Libraries Probe Production Network [MLPCN] NIH Chemical Genomics Center [NCGC] Structural Genomics Consortium (SGC) NIH Grant: 5U54 MH084681-02
Sequence of Histone-lysine N-methyltransferase EHMT2 (Homo sapiens) (Q96KQ7 913-1193 limits assumed): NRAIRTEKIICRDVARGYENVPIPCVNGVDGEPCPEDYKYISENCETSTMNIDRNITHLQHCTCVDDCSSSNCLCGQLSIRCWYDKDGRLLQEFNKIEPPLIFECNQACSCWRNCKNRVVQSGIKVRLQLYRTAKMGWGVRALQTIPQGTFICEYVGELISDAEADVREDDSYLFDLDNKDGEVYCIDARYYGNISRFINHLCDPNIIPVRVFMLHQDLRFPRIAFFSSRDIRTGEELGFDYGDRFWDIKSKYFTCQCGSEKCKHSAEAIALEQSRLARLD
To each well of a 1,536w plate, 2ul of HMT enzyme (final 20nM) were added, using a nanoliter dispenser. The G9a- and GLP-inhibitor BIX-01294 (CID: 25150857) are used as an intraplate control, with a 16-point titration in duplicate. A Kalypsys pin-tool transferred 23nl of library compound solution in DMSO to each well. Following a 15 min incubation of enzyme with compounds at room temperature, 1ul mixture of b-H3K9 peptide substrate (final 500nM) and SAM cofactor (final 20uM) were added. Reactions were allowed to proceed at room temperature for 2 hours. Methylated b-H3K9 peptide product was detected with 0.5 ug/mL rabbit polyclonal anti-monomethyl histone H3K9 antibody (Abcam Inc., Cambridge, MA) and 20 ug/mL each streptavidin-coated donor and anti-rabbit IgG acceptor AlphaScreen beads. Antibody and beads were added in a 1ul dispense, for a final volume of 4ul, and plates were incubated, protected from the light, for 10 min at room temperature. Microplates were then read on an EnVision multilabel plate reader using the 1,536 plate HTS AlphaScreen aperture (excitation time 80 ms, measurement time 240 ms).
`COc1ccc(C(=O)NCc2ccc(Cl)cc2)cc1S(=O)(=O)N1CCCC1`: the “activity, negative = inhibition” value was -2.17% [at 12.7 µM].

As for `CCOC(=O)CC1COCCN1C(=O)c1cc(COc2ccc(F)c(F)c2)on1` (stereo not drawn), the “activity, negative = inhibition” value was -0.953% [at 102 µM].

As to `Cc1ccccc1N1CC(C(=O)Nc2nnc(SCCC3OCCO3)s2)CC1=O` (stereo not drawn), the Potency was 25.1 µM (active).

With `CN(NS(=O)(=O)c1cccs1)c1ncc(C(F)(F)F)cc1Cl`, the “activity, negative = inhibition” value is 61.6% [at 102 µM].

In the case of `CCCCn1c(N)c(N(CC)C(=O)/C=C/c2ccco2)c(=O)[nH]c1=O`, the “activity, negative = inhibition” value is -6.99%.

As for `CCc1ccc(-c2nc(SCC(=O)NC3CCCC3)n[nH]2)cc1`, the “activity, negative = inhibition” value is 32.1% [at 102 µM].

Turning to `N#CC1(NC(=O)COC(=O)CCN=C2NS(=O)(=O)c3ccccc32)CCCCC1`, the Potency is 79.4 µM (active).

Turning to `O=C(NCc1ccccc1)C(c1cccnc1)N(C(=O)c1csnn1)c1ccc(F)cc1` (stereo not drawn), the “activity, negative = inhibition” value is 22.8% [at 102 µM].

For `CCCn1nc(C(=O)NNC(=O)CCOc2ccccc2OCC)c2ccccc2c1=O`, the activity, negative = inhibition is -3.32% [at 102 µM].

As to `Cc1cc(C(=O)OCC(=O)Nc2ccccc2Cl)c(C)o1`, the “activity, negative = inhibition” value is -9.85% [at 12.7 µM].

With `Cn1c(=O)c2c(n3c4ccccc4nc13)NC(=O)CC2c1cccc(Cl)c1` (stereo not drawn), the “activity, negative = inhibition” value was -19.9%.

Turning to `CN(CC1CCCO1)S(=O)(=O)c1ccc(C(=O)Nc2ccc([N+](=O)[O-])cc2)cc1` (stereo not drawn), the “activity, negative = inhibition” value is -2.06% [at 102 µM].

Take `CCOC(=O)C1=NN(c2ccc(Cl)cc2)/C(=C/C2=NCCc3cc(OC)c(OC)cc32)S1`: the “activity, negative = inhibition” value is 4.77%.

As for `S=c1[nH]nc(-c2ccc(Cl)cc2)n1CC1CCCO1` (stereo not drawn), the Potency was 7.94 µM (active).

Turning to `O=S(=O)(c1ccccc1)N1CCC(c2ccccc2)CC1`, the “activity, negative = inhibition” value was 0.779% [at 2.33 µM].

In the case of `O=C1/C(=C\c2cccnc2)CN(Cc2ccccc2)C/C1=C\c1cccnc1`, the “activity, negative = inhibition” value is -13.5%.

`Cc1ccccc1-c1cc(C(=O)NCc2cccs2)n(CC2CC(c3cccnc3)=NO2)n1` (stereo not drawn): the “activity, negative = inhibition” value is -0.783% [at 0.501 µM].

Regarding `O=C(CSc1nnc(-c2ccccc2F)o1)Nc1cccc(C(F)(F)F)c1`, the “activity, negative = inhibition” value was -0.739%.

For `Cc1cc(-c2n[nH]c(=S)n2/N=C/c2ccco2)n[nH]1`, the “activity, negative = inhibition” value was -104% [at 12.7 µM].

Take `COc1ccccc1NC(=O)C1=C(C)NC2=C(C(=O)CCC2)C1c1ccc(C)o1` (stereo not drawn): the Potency was 50.1 µM (active).

For the compound `CC(NC(=O)c1ccc(N2CCNCC2)c([N+](=O)[O-])c1)C12CC3CC(CC(C3)C1)C2` (stereo not drawn), the “activity, negative = inhibition” value was -0.814%.

Turning to `Cc1ccccc1NC(=O)c1cc2c([nH]c1=O)CC(C)(C)CC2=O`, the “activity, negative = inhibition” value is 10.3%.

For the compound `Brc1ccc(C2=CC(c3ccco3)n3ncnc3N2)cc1` (stereo not drawn), the Potency was 12.6 µM (active).

As to `CCC1=C/C(=C\c2ccc3c(c2)OCO3)C(=O)S1`, the Potency was 11.2 µM (active).

With `Cc1cc(Cl)c2oc(C(=O)NC(C)c3ccncn3)c(C)c2c1` (stereo not drawn), the “activity, negative = inhibition” value is -0.418% [at 102 µM].

In the case of `CCOC(=O)C1CCN(c2ncnc3c2c(-c2ccccc2)cn3-c2cccc(C)c2)CC1`, the “activity, negative = inhibition” value was -31.3%.

With `COc1cccc(-n2ccn(CC(=O)NCc3ccc(C)cc3)c(=O)c2=O)c1`, the “activity, negative = inhibition” value was 0.48%.

Take `CCOc1ccccc1N(C)C(=O)c1cc2c(s1)-c1ccccc1OC2`: the “activity, negative = inhibition” value is 19.4%.

On to `Cn1c2ccccc2c2cc(/C=C(\NC(=O)c3ccccc3)C(=O)NCC(=O)O)ccc21`, for which the Potency is 50.1 µM (active).

`Fc1ccccc1Oc1ncnc2c1oc1ccccc12`: the “activity, negative = inhibition” value is 31%.

`O=C(COC(=O)c1ccccc1Cl)NC1CCCCCCC1`: the “activity, negative = inhibition” value was 6.1% [at 0.501 µM].

Turning to `COc1ccc2sc(N(CCCN(C)C)C(=O)c3ccc(S(=O)(=O)N(C)C4CCCCC4)cc3)nc2c1`, the “activity, negative = inhibition” value is -7.7% [at 2.33 µM].

Consider `Cc1cc2c(cc1C)N(C(=O)CN1C(=O)c3ccccc3C1=O)C(C)(C)c1ssc(=S)c1-2`, for which the Potency was 28.2 µM (active).

As for `CCc1cc2cc(OC)ccc2nc1SCC(=O)Nc1cc(OC)c(OC)cc1C(=O)O`, the Potency was 50.1 µM (active).

For `Cc1cccc(C(=O)NNC(=O)c2cccc([N+](=O)[O-])c2)c1`, the activity, negative = inhibition was -38.6% [at 102 µM].

With `N#Cc1ccc(C(c2nnnn2CCc2ccccc2)N2CCCCCC2)cc1` (stereo not drawn), the “activity, negative = inhibition” value is -8.23%.

On to `c1ccc(-n2nnnc2N2CCOCC2)cc1`, for which the activity, negative = inhibition was -32.7% [at 102 µM].

As for `O=C(Nc1ncc([N+](=O)[O-])s1)C1COc2ccccc2O1` (stereo not drawn), the activity, negative = inhibition is -2.98% [at 12.7 µM].

Consider `O=C(CNS(=O)(=O)c1ccccc1)N1CCN(C(=O)c2ccco2)CC1`, for which the “activity, negative = inhibition” value was -0.876%.

Turning to `O=C1CCC(C(=O)N2CCN(c3ccccc3Cl)CC2)CN1CC1CCCCC1` (stereo not drawn), the “activity, negative = inhibition” value was 0.955%.

Consider `O=C(O)c1c(CNCc2cccc(F)c2)c2ccccc2n1Cc1ccccc1`, for which the “activity, negative = inhibition” value was -2.2%.

`CCN(C(=O)COC(=O)c1c(C)nn(-c2ccccc2)c1Cl)c1c(N)n(Cc2ccccc2)c(=O)[nH]c1=O`: the “activity, negative = inhibition” value is -45.7% [at 102 µM].

For the compound `CCOc1ccc(S(=O)(=O)NCCC(=O)NCC2CCCO2)cc1` (stereo not drawn), the “activity, negative = inhibition” value was 28.8% [at 12.7 µM].

Regarding `Cc1ccsc1/C=C1\SC(N2CCOCC2)=NC1=O`, the “activity, negative = inhibition” value is 12.5% [at 12.7 µM].

Regarding `O=C(CCCn1c(SCC(=O)c2ccc(F)cc2)nc2ccccc2c1=O)NCc1ccco1`, the “activity, negative = inhibition” value was 3.76% [at 102 µM].

`O=C(NC(=O)c1ccccc1)NC(=O)c1ccccc1`: the “activity, negative = inhibition” value is -6.69%.

As for `CCOC(=O)c1ccc(N2C(=O)c3[nH]nc(-c4ccccc4)c3C2c2ccc(C(C)C)cc2)cc1` (stereo not drawn), the “activity, negative = inhibition” value was -0.307%.

For `O=C(NC(Cc1c[nH]c2ccccc12)C(=O)O)/C(=C/c1ccco1)NC(=O)c1ccccc1` (stereo not drawn), the Potency was 28.2 µM (active).
